Experimental findings from publication PMC7862700, “An all-to-all approach to the identification of sequence-specific readers for epigenetic DNA modifications on cytosine” are described below.

Holding throughout (assay): DAPPL (digital affinity profiling via proximity ligation, sequencing); 10 mM Tris-HCl pH 7.5, 50 mM NaCl, 1 mM DTT, 4% glycerol, room temperature, 30 min; GST-TFs on glutathione beads, 16-mer random dsDNA library, 0.1% formaldehyde crosslink after washing; high values mean tight binding
One experiment addresses T1, FEV (Homo sapiens, UniProt Q99581 1-238).
T1 sequence: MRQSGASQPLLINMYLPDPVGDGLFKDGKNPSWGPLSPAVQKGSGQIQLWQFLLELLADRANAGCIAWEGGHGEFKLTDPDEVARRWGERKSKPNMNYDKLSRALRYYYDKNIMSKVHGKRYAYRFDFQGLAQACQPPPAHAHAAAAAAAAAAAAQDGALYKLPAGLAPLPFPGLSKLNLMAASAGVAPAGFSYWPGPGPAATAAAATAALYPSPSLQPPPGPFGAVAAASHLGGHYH
The settings on record: protein: recombinant; tags: N-terminal GST; dsDNA, one strand shown. In outline:
(§1)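 Binding signal is given per hexamer as its read frequency for a factor divided by its frequency in the tag-only sample. GST-fused human transcription factors were expressed in yeast, captured on glutathione beads, barcoded with DNA and pooled with that sample, then incubated with 200 nmole of a 16-mer random double-stranded DNA library in Tris/NaCl/DTT/glycerol buffer for 30 min at room temperature. The pools were then washed, crosslinked, proximity-ligated, amplified by PCR and sequenced on an Illumina NextSeq500.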

For the next experiment, the target named is ETV5 (Homo sapiens, UniProt P41161 1-510). The settings on record: protein: recombinant; tags: N-terminal GST; dsDNA, one strand shown. In outline:
as §1

The target of the next experiment is HSF1 (Homo sapiens, UniProt Q00613 1-529). The settings on record: protein: recombinant; tags: N-terminal GST; chain copies: 3; dsDNA, one strand shown. In outline: as §1
The target in a further experiment is T2, SPIC (Homo sapiens, UniProt Q8N5J4 1-248).
T2 sequence: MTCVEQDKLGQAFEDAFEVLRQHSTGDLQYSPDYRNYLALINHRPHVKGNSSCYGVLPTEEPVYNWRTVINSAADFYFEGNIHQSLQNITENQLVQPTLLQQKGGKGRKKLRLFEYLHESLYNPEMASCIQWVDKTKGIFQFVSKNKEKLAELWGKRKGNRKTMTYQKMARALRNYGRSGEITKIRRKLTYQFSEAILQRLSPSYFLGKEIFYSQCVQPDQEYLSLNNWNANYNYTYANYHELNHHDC
The settings on record: protein: recombinant; tags: N-terminal GST; dsDNA, one strand shown. Put shortly: as §1

Another experiment concerns the target ELF4 (Homo sapiens, UniProt Q99607 1-663). Particulars: protein: recombinant; tags: N-terminal GST; dsDNA, one strand shown. Put shortly:
as §1

In a further experiment the target is T3, ELK4 (Homo sapiens, UniProt P28324-2 1-405).
T3 sequence: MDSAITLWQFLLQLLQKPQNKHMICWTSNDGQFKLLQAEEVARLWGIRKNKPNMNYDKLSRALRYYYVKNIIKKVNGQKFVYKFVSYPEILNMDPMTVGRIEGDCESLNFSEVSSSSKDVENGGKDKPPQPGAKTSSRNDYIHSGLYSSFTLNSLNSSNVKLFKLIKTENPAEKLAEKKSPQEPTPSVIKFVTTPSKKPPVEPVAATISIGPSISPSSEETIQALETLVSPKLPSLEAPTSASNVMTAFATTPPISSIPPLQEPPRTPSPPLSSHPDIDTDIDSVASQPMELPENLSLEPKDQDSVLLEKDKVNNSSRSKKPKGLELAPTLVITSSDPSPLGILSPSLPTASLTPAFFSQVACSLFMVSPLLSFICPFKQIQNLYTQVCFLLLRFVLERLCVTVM
The settings on record: protein: recombinant; tags: N-terminal GST; dsDNA, one strand shown. Put shortly:
as §1

Another experiment has as its target T4, ETV2 (Homo sapiens, UniProt O00321 1-342).
T4 sequence: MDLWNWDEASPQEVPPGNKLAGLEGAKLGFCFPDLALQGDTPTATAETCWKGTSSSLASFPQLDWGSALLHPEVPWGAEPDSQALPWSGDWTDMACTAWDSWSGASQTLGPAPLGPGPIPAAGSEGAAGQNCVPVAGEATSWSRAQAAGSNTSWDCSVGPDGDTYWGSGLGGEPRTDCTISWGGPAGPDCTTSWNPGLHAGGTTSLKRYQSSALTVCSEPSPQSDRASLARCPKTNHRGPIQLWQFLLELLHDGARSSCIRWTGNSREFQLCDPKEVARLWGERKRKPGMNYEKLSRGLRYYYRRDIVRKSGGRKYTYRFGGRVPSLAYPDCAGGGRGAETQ
Particulars: protein: recombinant; tags: N-terminal GST; dsDNA, one strand shown. Put shortly:
as §1

In the next experiment the target is T5, ELF3 (Homo sapiens, UniProt P78545 1-371).
T5 sequence: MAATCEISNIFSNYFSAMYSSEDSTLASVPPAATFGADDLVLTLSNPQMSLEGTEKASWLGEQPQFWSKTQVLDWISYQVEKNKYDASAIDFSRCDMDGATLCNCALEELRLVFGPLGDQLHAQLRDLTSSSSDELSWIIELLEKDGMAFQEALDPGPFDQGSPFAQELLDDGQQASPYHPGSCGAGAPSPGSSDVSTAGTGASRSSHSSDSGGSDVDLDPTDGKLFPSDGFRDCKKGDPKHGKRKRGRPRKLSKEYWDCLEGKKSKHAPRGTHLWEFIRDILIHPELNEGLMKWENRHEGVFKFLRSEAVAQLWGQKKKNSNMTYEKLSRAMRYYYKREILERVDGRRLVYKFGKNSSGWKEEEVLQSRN
Particulars: protein: recombinant; tags: N-terminal GST; dsDNA, one strand shown. In outline: as §1

A further experiment concerns the target CRX (Homo sapiens, UniProt O43186 1-299). Particulars: protein: recombinant; tags: N-terminal GST; dsDNA, one strand shown. In outline:
as §1

The target in another experiment is ETV1 (Homo sapiens, UniProt P50549 1-477). The settings on record: protein: recombinant; tags: N-terminal GST; dsDNA, one strand shown. In outline: as §1
Another experiment concerns the target T6, ERF (Homo sapiens, UniProt P50548 1-548).
T6 sequence: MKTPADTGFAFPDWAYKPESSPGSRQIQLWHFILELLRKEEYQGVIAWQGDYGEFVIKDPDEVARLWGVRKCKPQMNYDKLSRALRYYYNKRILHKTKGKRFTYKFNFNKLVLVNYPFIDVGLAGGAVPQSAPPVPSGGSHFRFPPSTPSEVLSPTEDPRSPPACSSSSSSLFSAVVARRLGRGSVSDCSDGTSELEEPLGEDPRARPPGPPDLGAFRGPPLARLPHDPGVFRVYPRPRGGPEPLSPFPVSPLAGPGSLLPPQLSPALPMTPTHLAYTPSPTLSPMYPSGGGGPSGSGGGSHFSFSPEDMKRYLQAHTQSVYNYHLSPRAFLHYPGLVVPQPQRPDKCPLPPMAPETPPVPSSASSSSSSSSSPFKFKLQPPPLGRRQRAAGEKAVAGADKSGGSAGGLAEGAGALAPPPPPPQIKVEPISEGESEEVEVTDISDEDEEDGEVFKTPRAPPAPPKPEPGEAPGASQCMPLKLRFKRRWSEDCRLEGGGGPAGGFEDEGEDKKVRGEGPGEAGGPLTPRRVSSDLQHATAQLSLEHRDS
The settings on record: protein: recombinant; tags: N-terminal GST; dsDNA, one strand shown. Put shortly:
as §1

The next experiment concerns the target T7, ETV3L (Homo sapiens, UniProt Q6ZN32 1-361).
T7 sequence: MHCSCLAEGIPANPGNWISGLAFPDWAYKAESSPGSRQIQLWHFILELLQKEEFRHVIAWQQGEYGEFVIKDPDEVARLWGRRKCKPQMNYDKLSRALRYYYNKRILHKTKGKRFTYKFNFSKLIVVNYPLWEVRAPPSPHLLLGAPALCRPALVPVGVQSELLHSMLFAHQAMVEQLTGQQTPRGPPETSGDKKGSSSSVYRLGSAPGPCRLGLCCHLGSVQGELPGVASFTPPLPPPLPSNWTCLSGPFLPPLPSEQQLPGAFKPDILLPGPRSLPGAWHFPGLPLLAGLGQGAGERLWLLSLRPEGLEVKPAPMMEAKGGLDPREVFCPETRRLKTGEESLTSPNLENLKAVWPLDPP
Particulars: protein: recombinant; tags: N-terminal GST; dsDNA, one strand shown. In outline:
as §1

A further experiment has as its target T8, ETS2 (Homo sapiens, UniProt P15036 1-469).
T8 sequence: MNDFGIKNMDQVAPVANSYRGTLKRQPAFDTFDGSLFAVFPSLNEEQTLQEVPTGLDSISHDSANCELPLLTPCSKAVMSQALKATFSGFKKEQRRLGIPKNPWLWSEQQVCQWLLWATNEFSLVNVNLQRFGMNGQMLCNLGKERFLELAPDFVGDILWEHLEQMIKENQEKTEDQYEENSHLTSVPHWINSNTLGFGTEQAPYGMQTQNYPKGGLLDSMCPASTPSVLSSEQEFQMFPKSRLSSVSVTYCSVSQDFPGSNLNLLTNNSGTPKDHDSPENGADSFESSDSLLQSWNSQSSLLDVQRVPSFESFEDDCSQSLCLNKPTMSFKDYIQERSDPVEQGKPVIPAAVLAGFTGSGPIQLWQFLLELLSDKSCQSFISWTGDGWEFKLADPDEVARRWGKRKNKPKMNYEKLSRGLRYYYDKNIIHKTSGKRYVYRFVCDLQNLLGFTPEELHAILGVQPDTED
Particulars: protein: recombinant; tags: N-terminal GST; dsDNA, one strand shown. In outline:
as §1

The target in the next experiment is T9, SPDEF (Homo sapiens, UniProt O95238 1-335).
T9 sequence: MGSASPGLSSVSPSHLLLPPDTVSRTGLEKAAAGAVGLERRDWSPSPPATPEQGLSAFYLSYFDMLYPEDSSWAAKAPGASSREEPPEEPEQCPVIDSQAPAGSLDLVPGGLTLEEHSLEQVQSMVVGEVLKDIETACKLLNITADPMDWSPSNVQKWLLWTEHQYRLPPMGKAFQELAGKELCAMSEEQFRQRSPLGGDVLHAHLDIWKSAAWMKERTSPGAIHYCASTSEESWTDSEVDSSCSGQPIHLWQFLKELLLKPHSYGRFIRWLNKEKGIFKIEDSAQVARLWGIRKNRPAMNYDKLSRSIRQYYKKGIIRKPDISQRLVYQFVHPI
The settings on record: protein: recombinant; tags: N-terminal GST; dsDNA, one strand shown. In outline:
as §1

For the next experiment, the target named is T10, ETV7 (Homo sapiens, UniProt Q9Y603 1-341).
T10 sequence: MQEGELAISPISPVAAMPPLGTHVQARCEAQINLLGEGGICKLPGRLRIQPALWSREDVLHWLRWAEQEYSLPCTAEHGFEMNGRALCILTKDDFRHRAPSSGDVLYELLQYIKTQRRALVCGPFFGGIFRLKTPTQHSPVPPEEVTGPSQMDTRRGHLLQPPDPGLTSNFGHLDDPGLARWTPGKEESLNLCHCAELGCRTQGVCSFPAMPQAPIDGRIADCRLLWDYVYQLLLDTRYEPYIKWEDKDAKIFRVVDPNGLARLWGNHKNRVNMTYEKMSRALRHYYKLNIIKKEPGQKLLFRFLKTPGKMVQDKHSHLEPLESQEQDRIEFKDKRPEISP
The settings on record: protein: recombinant; tags: N-terminal GST; dsDNA, one strand shown. In outline:
as §1

The target of the next experiment is T11, ELF5 (Homo sapiens, UniProt Q9UKW6-2 1-255).
T11 sequence: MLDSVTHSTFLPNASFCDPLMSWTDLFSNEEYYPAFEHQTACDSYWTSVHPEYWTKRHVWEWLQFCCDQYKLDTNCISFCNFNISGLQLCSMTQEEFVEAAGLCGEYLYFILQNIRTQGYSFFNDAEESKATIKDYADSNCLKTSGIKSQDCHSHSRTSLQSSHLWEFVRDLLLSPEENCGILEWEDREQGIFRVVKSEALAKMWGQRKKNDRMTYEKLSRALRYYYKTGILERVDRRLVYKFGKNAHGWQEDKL
Particulars: protein: recombinant; tags: N-terminal GST; dsDNA, one strand shown. In outline: as §1

The next experiment concerns the target T12, ETV3 (Homo sapiens, UniProt P41162-2 1-143).
T12 sequence: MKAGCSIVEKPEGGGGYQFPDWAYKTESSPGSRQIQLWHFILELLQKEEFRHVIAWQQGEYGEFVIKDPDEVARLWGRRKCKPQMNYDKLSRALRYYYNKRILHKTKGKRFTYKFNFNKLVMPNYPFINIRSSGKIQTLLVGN
Particulars: protein: recombinant; tags: N-terminal GST; dsDNA, one strand shown. In outline:
as §1

Another experiment concerns the target ETV6 (Homo sapiens, UniProt P41212 1-452). The settings on record: protein: recombinant; tags: N-terminal GST; dsDNA, one strand shown. In outline:
as §1

ETV1, sequence (P50549 whole entry): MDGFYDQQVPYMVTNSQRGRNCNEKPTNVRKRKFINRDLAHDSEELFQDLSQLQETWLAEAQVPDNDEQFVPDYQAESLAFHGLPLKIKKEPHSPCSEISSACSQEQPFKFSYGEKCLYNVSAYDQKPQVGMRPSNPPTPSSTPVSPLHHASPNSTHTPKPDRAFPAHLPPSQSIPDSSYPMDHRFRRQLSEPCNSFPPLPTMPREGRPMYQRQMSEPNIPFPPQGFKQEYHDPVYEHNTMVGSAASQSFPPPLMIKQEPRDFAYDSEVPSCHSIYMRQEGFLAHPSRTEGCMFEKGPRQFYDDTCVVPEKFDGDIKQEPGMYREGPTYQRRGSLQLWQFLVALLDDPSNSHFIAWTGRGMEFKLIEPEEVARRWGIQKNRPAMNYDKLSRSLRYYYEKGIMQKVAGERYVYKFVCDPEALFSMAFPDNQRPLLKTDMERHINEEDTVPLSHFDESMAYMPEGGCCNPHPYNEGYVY
ETV5, sequence (P41161 whole entry): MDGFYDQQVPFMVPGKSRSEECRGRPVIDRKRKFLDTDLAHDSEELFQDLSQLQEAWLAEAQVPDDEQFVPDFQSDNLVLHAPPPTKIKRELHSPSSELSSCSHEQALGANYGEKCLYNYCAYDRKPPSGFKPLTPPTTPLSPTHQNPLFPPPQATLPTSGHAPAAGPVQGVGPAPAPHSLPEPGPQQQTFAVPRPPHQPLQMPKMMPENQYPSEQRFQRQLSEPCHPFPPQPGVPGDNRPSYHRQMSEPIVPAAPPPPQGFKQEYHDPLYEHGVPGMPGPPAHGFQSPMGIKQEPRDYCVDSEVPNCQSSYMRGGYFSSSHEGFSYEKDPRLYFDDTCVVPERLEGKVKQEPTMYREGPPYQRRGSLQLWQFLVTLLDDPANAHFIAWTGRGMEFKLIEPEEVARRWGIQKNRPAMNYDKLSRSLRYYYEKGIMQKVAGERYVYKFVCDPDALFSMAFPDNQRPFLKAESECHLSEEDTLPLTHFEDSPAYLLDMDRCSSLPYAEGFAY
CRX, sequence (O43186 whole entry): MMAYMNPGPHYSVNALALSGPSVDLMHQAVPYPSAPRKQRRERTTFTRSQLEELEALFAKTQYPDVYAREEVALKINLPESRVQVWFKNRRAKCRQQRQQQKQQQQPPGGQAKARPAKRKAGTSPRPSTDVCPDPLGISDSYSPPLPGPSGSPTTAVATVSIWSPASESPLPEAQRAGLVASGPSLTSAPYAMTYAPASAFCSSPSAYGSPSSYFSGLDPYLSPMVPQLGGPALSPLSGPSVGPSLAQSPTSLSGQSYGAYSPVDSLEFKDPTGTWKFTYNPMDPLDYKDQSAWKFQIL
ETV6, sequence (P41212 whole entry): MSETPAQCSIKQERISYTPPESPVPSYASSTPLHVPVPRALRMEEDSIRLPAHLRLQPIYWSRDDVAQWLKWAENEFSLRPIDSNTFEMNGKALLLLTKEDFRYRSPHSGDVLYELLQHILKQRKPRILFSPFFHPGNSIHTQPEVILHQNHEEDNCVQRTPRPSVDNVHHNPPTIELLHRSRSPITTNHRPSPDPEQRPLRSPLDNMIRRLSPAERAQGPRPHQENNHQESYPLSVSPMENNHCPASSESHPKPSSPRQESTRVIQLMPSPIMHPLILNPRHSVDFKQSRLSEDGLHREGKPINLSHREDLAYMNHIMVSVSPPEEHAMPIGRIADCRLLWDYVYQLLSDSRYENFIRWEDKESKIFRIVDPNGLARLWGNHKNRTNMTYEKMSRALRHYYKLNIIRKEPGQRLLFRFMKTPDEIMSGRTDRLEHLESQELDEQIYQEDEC
ELF4, sequence (Q99607 whole entry): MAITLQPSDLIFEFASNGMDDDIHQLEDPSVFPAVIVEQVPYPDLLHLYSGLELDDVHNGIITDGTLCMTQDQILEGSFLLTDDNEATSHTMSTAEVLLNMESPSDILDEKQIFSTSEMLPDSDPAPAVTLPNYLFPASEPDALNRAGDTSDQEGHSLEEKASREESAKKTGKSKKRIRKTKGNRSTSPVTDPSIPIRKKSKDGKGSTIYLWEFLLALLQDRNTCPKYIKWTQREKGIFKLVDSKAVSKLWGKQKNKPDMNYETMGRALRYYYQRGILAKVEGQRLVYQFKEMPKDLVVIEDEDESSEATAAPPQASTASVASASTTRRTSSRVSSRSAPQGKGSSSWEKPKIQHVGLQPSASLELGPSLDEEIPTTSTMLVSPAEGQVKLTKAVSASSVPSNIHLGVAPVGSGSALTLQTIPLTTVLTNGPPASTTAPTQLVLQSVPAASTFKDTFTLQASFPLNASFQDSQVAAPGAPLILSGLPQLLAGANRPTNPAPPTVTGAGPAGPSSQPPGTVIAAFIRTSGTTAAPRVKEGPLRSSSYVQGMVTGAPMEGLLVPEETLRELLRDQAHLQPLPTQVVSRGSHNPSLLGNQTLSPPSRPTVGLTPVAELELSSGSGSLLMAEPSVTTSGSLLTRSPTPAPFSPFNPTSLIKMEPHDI
HSF1, sequence (Q00613 whole entry): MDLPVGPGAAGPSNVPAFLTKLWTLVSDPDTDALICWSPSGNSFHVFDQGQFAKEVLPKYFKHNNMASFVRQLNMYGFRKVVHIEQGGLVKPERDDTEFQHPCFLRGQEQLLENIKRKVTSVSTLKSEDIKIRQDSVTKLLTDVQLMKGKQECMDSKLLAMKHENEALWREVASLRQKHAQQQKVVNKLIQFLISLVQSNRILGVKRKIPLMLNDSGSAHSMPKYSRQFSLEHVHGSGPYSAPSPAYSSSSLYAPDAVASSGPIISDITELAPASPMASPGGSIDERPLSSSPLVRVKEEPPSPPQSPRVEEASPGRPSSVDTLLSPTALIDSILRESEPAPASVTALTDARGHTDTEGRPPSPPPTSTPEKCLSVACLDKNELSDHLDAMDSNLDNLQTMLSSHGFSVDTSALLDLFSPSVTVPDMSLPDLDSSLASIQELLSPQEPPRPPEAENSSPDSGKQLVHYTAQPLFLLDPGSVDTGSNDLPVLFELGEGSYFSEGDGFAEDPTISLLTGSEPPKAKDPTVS

Consider CCTTGC, for which the binding signal is 1.27 fold enrichment (6-mer frequency, TF over GST control) with FEV; 1.17 fold enrichment (6-mer frequency, TF over GST control) in the experiment with ETV5; 1.04 fold enrichment (6-mer frequency, TF over GST control) with HSF1; 1.45 fold enrichment (6-mer frequency, TF over GST control) with SPIC; 1.27 fold enrichment (6-mer frequency, TF over GST control) in the experiment with ELF4; 1.2 fold enrichment (6-mer frequency, TF over GST control) with ELK4. In addition, the binding signal in the experiment with ETV2 was 1.44 fold enrichment (6-mer frequency, TF over GST control); with ELF3, 1.49 fold enrichment (6-mer frequency, TF over GST control); in the experiment with CRX, 1.02 fold enrichment (6-mer frequency, TF over GST control); in the experiment with ETV1 it was 1.33 fold enrichment (6-mer frequency, TF over GST control); with ERF, 1.43 fold enrichment (6-mer frequency, TF over GST control); in the experiment with ETV3L, 1.42 fold enrichment (6-mer frequency, TF over GST control). Moreover, the binding signal with ETS2 was 1.22 fold enrichment (6-mer frequency, TF over GST control); with SPDEF, 1.34 fold enrichment (6-mer frequency, TF over GST control); in the experiment with ETV7, 1.41 fold enrichment (6-mer frequency, TF over GST control); with ELF5, 1.28 fold enrichment (6-mer frequency, TF over GST control); with ETV3 it was 1.35 fold enrichment (6-mer frequency, TF over GST control); with ETV6 it was 1.21 fold enrichment (6-mer frequency, TF over GST control).
